Assay results taken from the supplement of paper PMC6555819.

System: FXR:RXRa (NR concentration 270 nM, RXRa partner concentration 90 nM)
Test: PBM binding z-score (relative to random genomic background probes); higher = stronger binding; sequences stand for … in GC…GCGATTGACAGCGTAGAATGAAGG
Method in brief: (§1)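 Each nuclear receptor dimer, without ligand, was incubated for 1 h on custom Agilent 4×180K protein-binding microarrays. Binding was detected with antibodies against each partner (one per run), and scanned fluorescence was regression-normalized. The binding z-scores are referenced to random human genomic background probes.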

In order of falling PBM binding z-score:
1. GTTTACGGGTCAAAGGTTATAGCATGAATAGAAT  6.92
2. CAAACTAGGTCACCGGAAGGTCAAACTCCGCATG  6.33
3. TAGCCTAGGTCATGGGCCAGTATGCCACGCGAAC  4.69
4. GCTCGGAGGAAAAGGTCAGAGCTTTGTCCGTAGA  2.6
5. CAGCCCAGGTCAGGGCCAGTATAGGAGGAACGTT  2.46
6. TCATATAGGTAAAAGGTGAAAGTCGGTGTGGTAA  1.8
7. CGAACTAGGTCAGAACAGGACAGTGGAGGATGAT  1.69
8. AGAATGAGGTTACTAAGATCAGGGAATTGCGGTC  1.46
9. CCTACTGGGCCATCAGGTCATTGATATCAACGTT  1.4
10. TAGCCTAGGTCAGATCGGACCAGTATACGCTATA  1.36
11. TCAGACAGGTGAAGGTAACTCCGGTACGCAGTCG  0.787
12. TCGAGTAGGTTACCAATGGGCCATTCAGCTTTCT  0.506
13. CCGACTGAGGCAGAAAGGTTACCATACCATCCGG  0.495
14. AGAATGAGGTAAAGATCAGGGAAACAGAATACAT  0.438
15. CCGACTGGGGCAGAAAGGTTACCATACCATCCGG  0.35
16. ACTATTCGTTGAGACGAGGGCAACCGATAGGTTG  0.146
17. TCGAGTAGGTTAGACGGGGCATTCAGCCAACATA  0.121
18. GCAGACAGGTGAAACGCACGTAACTCAGGGTGGC  -0.552

System: LXRa:RXRa (NR concentration 270 nM, RXRa partner concentration 90 nM)
Test: as above
Method in brief: as §1

In order of falling PBM binding z-score:
1. CCTTTCGGGTCACTCCAGGTTATAGCATCGGAGT  7.32
2. CAAACTAGGTCACCGGAAGGTCAAACTCCGCATG  6.34
3. AGTCAAAGTTCATCCAGGTAACGTAAGATATGCT  6.22
4. AATACAGGGTCATCGCAGGCCAGAGTACGCACAG  6.19
5. GTTTACGGGTCAAAGGTTATAGCATGAATAGAAT  5.94
6. TGTCAAAGTTCAACGGTAACGTAAGTATCCACAC  5.85
7. ATCTGTAGGTTAAGGGTCATTCAGGTTGGTTCGC  5.26
8. ATATGTAGGTTATCGGGTCATTCAATTTGCGCAT  3.55
9. ACTAGCAGGCCAAGGGTCACTAAAGATTAGTCCG  3.51
10. TAGCCTAGGTCATGGGCCAGTATGCCACGCGAAC  3.46
11. TAGCCTAGGTCATGGGCGAGTATACCACGCGAAC  3.43
12. GCTCGGAGGAAAAGGTCAGAGCTTTGTCCGTAGA  3.37
13. CATACAGGGTCAGCAAGGCCAGAGTAGGGACGGC  3.36
14. CATACAGGGTCAGCGAGGCCAGAGTAGGGACGGC  3.36
15. CATACAGGGTCAGCTACGCCAGAGTAGGGACGGC  3.1
16. GCTAGTTGGTCAGTAAAGGGTCACACACCGGTCG  2.52
17. CGTCGAAGTTCAAGGTAACGTAACAGAAAGCAGC  2.34
18. TCATATAGGTAAAAGGTGAAAGTCGGTGTGGTAA  2.29
19. TCAGACAGGTGAAGGTAACTCCGGTACGCAGTCG  2.08
20. TCGAGTAGGTTACCAATGGGCCATTCAGCTTTCT  1.7
21. GGAAGGAGGGCAAAGTTGATAGCATCTGTCGACG  1.38
22. CAGCCCAGGTCAGGGCCAGTATAGGAGGAACGTT  1.34
23. TCATATAGGAAATACAGGTGAAAGTCGGCATCTA  1.32
24. TAGCCTAGGTCAGATCGGACCAGTATACGCTATA  1.26
25. AGAATGAGGTTACTAAGATCAGGGAATTGCGGTC  1.24
26. CCTACTGGGCCATCAGGTCATTGATATCAACGTT  1.19
27. CGAACTAGGTCAGAACAGGACAGTGGAGGATGAT  0.958
28. CCGACTGAGGCAGAAAGGTTACCATACCATCCGG  0.563
29. TTACCAAGGTGGGCTGAGGTCGTTGATCCAACTC  0.463
30. CCGACTGGGGCAGAAAGGTTACCATACCATCCGG  0.432
31. AGAATGAGGTAAAGATCAGGGAAACAGAATACAT  0.311
32. CCAGACAGGTGAGAAGGTAACTAAGCCTCGATTA  0.0397
33. TCGAGTAGGTTAGACGGGGCATTCAGCCAACATA  0.00602
34. ACTATTCGTTGAGACGAGGGCAACCGATAGGTTG  -0.0079
35. ACAGACAGGTGAGTGAAGGTAACTCCGCTGGACG  -0.067
36. CCGACTGGGGCCAGGTTACCATAACGCACAGCCA  -0.087
37. TCTTGTAGCTCAAGCAGGTTAAGAAAGCCTGAGT  -0.287
38. CCTACTGGGCCAAAAAAGTCATTGATGCCGATAA  -0.318
39. CCAGACAGGTGGAAGGTAACTCAGTCTGGTACGC  -0.335
40. GCAGACAGGTGAAACGCACGTAACTCAGGGTGGC  -0.392

System: LXRa homodimer (NR concentration 270 nM)
Test: as above
Method in brief: as §1

In order of falling PBM binding z-score:
1. CAAACTAGGTCACCGGAAGGTCAAACTCCGCATG  6.11
2. AGTCAAAGTTCATCCAGGTAACGTAAGATATGCT  5.22
3. TGTCAAAGTTCAACGGTAACGTAAGTATCCACAC  4.19
4. ATCTGTAGGTTAAGGGTCATTCAGGTTGGTTCGC  3.63
5. AATACAGGGTCATCGCAGGCCAGAGTACGCACAG  2.29
6. CCTTTCGGGTCACTCCAGGTTATAGCATCGGAGT  2.02
7. ATATGTAGGTTATCGGGTCATTCAATTTGCGCAT  1.95
8. GCTAGTTGGTCAGTAAAGGGTCACACACCGGTCG  1.36
9. CCTACTGGGCCATCAGGTCATTGATATCAACGTT  1.28
10. GTTTACGGGTCAAAGGTTATAGCATGAATAGAAT  0.633
11. TCATATAGGTAAAAGGTGAAAGTCGGTGTGGTAA  0.452
12. TCATATAGGAAATACAGGTGAAAGTCGGCATCTA  0.335
13. GCTCGGAGGAAAAGGTCAGAGCTTTGTCCGTAGA  0.256
14. GGAAGGAGGGCAAAGTTGATAGCATCTGTCGACG  0.21
15. TAGCCTAGGTCATGGGCGAGTATACCACGCGAAC  0.0703
16. CATACAGGGTCAGCTACGCCAGAGTAGGGACGGC  0.0565
17. CCGACTGAGGCAGAAAGGTTACCATACCATCCGG  0.0475
18. TAGCCTAGGTCATGGGCCAGTATGCCACGCGAAC  0.00314
19. ACTAGCAGGCCAAGGGTCACTAAAGATTAGTCCG  -0.00755
20. CATACAGGGTCAGCAAGGCCAGAGTAGGGACGGC  -0.0417
21. CGTCGAAGTTCAAGGTAACGTAACAGAAAGCAGC  -0.0774
22. TTACCAAGGTGGGCTGAGGTCGTTGATCCAACTC  -0.083
23. CCGACTGGGGCAGAAAGGTTACCATACCATCCGG  -0.092
24. CCGACTGGGGCCAGGTTACCATAACGCACAGCCA  -0.139
25. AGAATGAGGTAAAGATCAGGGAAACAGAATACAT  -0.176
26. ACTATTCGTTGAGACGAGGGCAACCGATAGGTTG  -0.194
27. ACAGACAGGTGAGTGAAGGTAACTCCGCTGGACG  -0.195
28. CGAACTAGGTCAGAACAGGACAGTGGAGGATGAT  -0.201
29. AGAATGAGGTTACTAAGATCAGGGAATTGCGGTC  -0.205
30. TAGCCTAGGTCAGATCGGACCAGTATACGCTATA  -0.219
31. CCAGACAGGTGAGAAGGTAACTAAGCCTCGATTA  -0.256
32. CCTACTGGGCCAAAAAAGTCATTGATGCCGATAA  -0.289
33. TCGAGTAGGTTAGACGGGGCATTCAGCCAACATA  -0.343
34. TCAGACAGGTGAAGGTAACTCCGGTACGCAGTCG  -0.352
35. CCAGACAGGTGGAAGGTAACTCAGTCTGGTACGC  -0.385
36. CATACAGGGTCAGCGAGGCCAGAGTAGGGACGGC  -0.392
37. CAGCCCAGGTCAGGGCCAGTATAGGAGGAACGTT  -0.516
38. GCAGACAGGTGAAACGCACGTAACTCAGGGTGGC  -0.524
39. TCGAGTAGGTTACCAATGGGCCATTCAGCTTTCT  -0.585
40. TCTTGTAGCTCAAGCAGGTTAAGAAAGCCTGAGT  -0.662
